# Where “and” joins values, the source holds several entries; their conditions need not be identical. Identical values can stand only once. Results filed as inconclusive are left out. Calls of active or inactive are those of the source. Calls follow the shape of the dose curve; as a rule, active = well fitted inhibition curve with a large enough effect; inconclusive = small, poorly fitted or top-dose-only effect; inactive = flat fitted curve, though single readings scatter.
# Tested on: not listed separately
# Experiment: Drug repurposing screens with cells derived from glioblastoma tumor samples (AID 1345199); also: nearly all actives have a fitted effect of over 40% in size
# Settings: GBM patient neurospheres viability, ATP luminescence, 48 h; at 46 µM (top of the series); tumour line A
# In short: (§1)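 Primary testing used CD133+ neurospheres from four GBM patients, seven concentrations, 48 h exposure and ATP-based viability; confirmation added three slower-growing patient lines.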
# % is scaled to controls: 0 for no effect and ±100 for the full control effect; potency is read from the fitted curve at half-maximal effect.
row,Structure (SMILES),"activity, negative = cell killing"
1,O=C1OCCN1/N=C/c1ccc([N+](=O)[O-])o1,-29.3% (inactive)
2,C[C@]12C=CC(=O)C=C1CC[C@@H]1[C@@H]2[C@@H](O)C[C@@]2(C)[C@H]1CC[C@]2(O)C(=O)CO,-29.3% (inactive)
3,COc1cccc2c1C(=O)c1c(O)c3c(c(O)c1C2=O)C[C@@](O)(C(=O)CO)C[C@@H]3O[C@H]1C[C@H](N)[C@H](O)[C@H](C)O1,-30.7% (inactive)
4,CCCCC1=NC2(CCCC2)C(=O)N1Cc1ccc(-c2ccccc2-c2nn[nH]n2)cc1,-12.9% (inactive)
5,C=CCc1ccc(O)c(OC)c1,-22.5% (inactive)
6,CC(=O)OCC(=O)NCCCOc1cccc(CN2CCCCC2)c1,-17.5% (inactive)

# Same assay, conditions: GBM patient neurospheres viability, ATP luminescence, 48 h; at 46.1 µM (top of the series); tumour line C
row,Structure (SMILES),"activity, negative = cell killing"
1,CCCCCCCCCCCCCCCCCC(=O)OCC(O)CO (stereo not drawn),1% (inactive)
2,CN1[C@@H]2CC[C@H]1CC(OC(=O)c1c[nH]c3ccccc13)C2 (stereo partly drawn),13.1% (inactive)
3,CO/N=C1\CN(c2nc3c(cc2F)c(=O)c(C(=O)O)cn3C2CC2)CC1CN (stereo not drawn),13.8% (inactive)
4,CCN1CCC[C@H]1CNC(=O)c1c(OC)ccc(Br)c1OC,-7.43% (inactive)
5,CC(C)COC(=O)c1ccc(N)cc1,-7.77% (inactive)
6,O=C1OCCN1/N=C/c1ccc([N+](=O)[O-])o1,4.37% (inactive)
7,Oc1ccc(O)cc1,-0.769% (inactive)
8,C[C@]12C=CC(=O)C=C1CC[C@@H]1[C@@H]2[C@@H](O)C[C@@]2(C)[C@H]1CC[C@]2(O)C(=O)CO,-10.5% (inactive)
9,O=C1OC(c2ccc(O)cc2)(c2ccc(O)cc2)c2ccccc21,2.26% (inactive)
10,COc1cccc2c1C(=O)c1c(O)c3c(c(O)c1C2=O)C[C@@](O)(C(=O)CO)C[C@@H]3O[C@H]1C[C@H](N)[C@H](O)[C@H](C)O1,-4.46% (inactive)
11,COC1=CC(=O)C[C@@H](C)[C@]12Oc1c(Cl)c(OC)cc(OC)c1C2=O,-2.75% (inactive)
12,CC(CCc1ccccc1)NCC(O)c1ccc(O)c(C(N)=O)c1 (stereo not drawn),-24% (inactive)
13,C#C[C@]1(O)CC[C@H]2[C@@H]3CCc4cc(OC5CCCC5)ccc4[C@H]3CC[C@@]21C,-25.1% (inactive)
14,CCCCC1=NC2(CCCC2)C(=O)N1Cc1ccc(-c2ccccc2-c2nn[nH]n2)cc1,8.98% (inactive)
15,C=CCc1ccc(O)c(OC)c1,5.7% (inactive)
16,C[C@]12CC[C@@H]3c4ccc(O)cc4CC[C@H]3[C@@H]1C[C@@H](O)[C@@H]2O,22.1% (inactive)
17,CC(=O)OCC(=O)NCCCOc1cccc(CN2CCCCC2)c1,-13.4% (inactive) and 4.52% (inactive)
18,CCCN1CCCC[C@H]1C(=O)Nc1c(C)cccc1C,-6.18% (inactive)
19,CC(=O)Oc1ccc2c(c1)CC[C@@H]1[C@@H]2CC[C@]2(C)[C@@H](O)CC[C@@H]12,-5.95% (inactive)

# Same assay, conditions: GBM patient neurospheres viability, ATP luminescence, 48 h; tumour line A
row,Structure (SMILES),Potency
1,CN1[C@@H]2CC[C@H]1CC(OC(=O)c1c[nH]c3ccccc13)C2 (stereo partly drawn),11.2 µM (active)
2,C#C[C@]1(O)CC[C@H]2[C@@H]3CCc4cc(OC5CCCC5)ccc4[C@H]3CC[C@@]21C,4.47 µM (active)
3,OC[C@H]1O[C@@H](n2cnc3c(=S)nc[nH]c32)[C@H](O)[C@@H]1O,1.41 µM (active)
4,CCCCOc1ccc(OCCCN2CCOCC2)cc1,4.47 µM (active)
5,CCCN1CCCC[C@H]1C(=O)Nc1c(C)cccc1C,35.5 µM (active)
6,CC(=O)Oc1ccc2c(c1)CC[C@@H]1[C@@H]2CC[C@]2(C)[C@@H](O)CC[C@@H]12,12.6 µM (active)

# Tested on: astro (control astrocytes)
# Experiment: as above
# Settings: viability, ATP luminescence, 48 h; series mostly up to 45.9 µM
# In short: as §1
row,Structure (SMILES),Potency
1,CCCCCCCCCCCCCCCCCC(=O)OCC(O)CO (stereo not drawn),inactive
2,CO/N=C1\CN(c2nc3c(cc2F)c(=O)c(C(=O)O)cn3C2CC2)CC1CN (stereo not drawn),inactive
3,COc1cc2c(cc1OC)C(C(C(=O)N(CCc1ccc(OC)c(OC)c1OC)CCc1ccc(OC)c(OC)c1OC)c1ccccc1)=NCC2 (stereo not drawn),inactive
4,Oc1c(Cl)cc(Cl)cc1Sc1cc(Cl)cc(Cl)c1O,10 µM (active)
5,O=C1c2ccccc2C(=O)C1c1ccccc1,inactive
6,Cc1ccc(O)c2ncccc12,inactive
7,CC(=O)[C@H]1CC[C@H]2[C@@H]3C[C@H](C)C4=CC(=O)CC[C@]4(C)[C@H]3[C@@H](O)C[C@]12C,inactive
8,O=C(OCC(O)CO)c1ccccc1Nc1ccnc2cc(Cl)ccc12 (stereo not drawn),inactive
9,CCN1CCC[C@H]1CNC(=O)c1c(OC)ccc(Br)c1OC,inactive
10,CC(C)COC(=O)c1ccc(N)cc1,inactive
11,O=C1OCCN1/N=C/c1ccc([N+](=O)[O-])o1,inactive
12,C[C@]12C=CC(=O)C=C1CC[C@@H]1[C@@H]2[C@@H](O)C[C@@]2(C)[C@H]1CC[C@]2(O)C(=O)CO,inactive
13,NCCc1ccn[nH]1,inactive
14,CC(CCc1ccccc1)NCC(O)c1ccc(O)c(C(N)=O)c1 (stereo not drawn),inactive
15,C#C[C@]1(O)CC[C@H]2[C@@H]3CCc4cc(OC5CCCC5)ccc4[C@H]3CC[C@@]21C,22.4 µM (active)
16,C=CCc1ccc(O)c(OC)c1,inactive
17,C[C@]12CC[C@@H]3c4ccc(O)cc4CC[C@H]3[C@@H]1C[C@@H](O)[C@@H]2O,inactive
18,CC(=O)OCC(=O)NCCCOc1cccc(CN2CCCCC2)c1,inactive
19,OC[C@H]1O[C@@H](n2cnc3c(=S)nc[nH]c32)[C@H](O)[C@@H]1O,inactive
20,CCCCOc1ccc(OCCCN2CCOCC2)cc1,inactive
21,CCCN1CCCC[C@H]1C(=O)Nc1c(C)cccc1C,inactive
22,CC(Cc1cccc(C(F)(F)F)c1)NCCOC(=O)c1ccccc1 (stereo not drawn),inactive
